Measurements from PubChem BioAssay AID1159580 (chemical genetic matrix, 2015).
Where “and” joins values, the source holds several entries; their conditions need not be identical. Equal entries are not always repeated. Hit rate of the full screen: of about 5,500 compounds, about 2,000 (36%) were called active. Roughly 18% stayed inconclusive and do not appear here. No stated cut-off is given here; in the data, active means normalized growth mostly below about 0.91 (no sharp cut-off); inconclusive means no clear call, values can overlap the other calls; inactive means mostly above about 0.92. This is one part of the list.

Assay: chemical genetic growth profiling, strain panel (AID 1159580);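 further: tested at 20 µM; growth read once vehicle control cultures reached saturation at 30 °C; 1 = growth at the plate median or of vehicle wells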
Details: S. cerevisiae deletion strains, growth OD

Measured: normalized growth

CC1COc2c(N3CCN(C)CC3)c(F)cc3c(=O)c(C(=O)O)cn1c23 (stereo not drawn)
inactive: locus YAL013W, strain DEP1, stronger effect = lower value 0.993 | locus YAL021C, strain ccr4, stronger effect = lower value 0.99 | locus YAL026C, strain drs2, stronger effect = lower value 0.987 | locus YAL030W, strain snc1, stronger effect = lower value 0.988 | locus YAL040C, strain CLN3, stronger effect = lower value 1.03 | locus YBL061C, strain skt5, stronger effect = lower value 0.983 | locus YBR009C, strain hhf1, stronger effect = lower value 1 | locus YBR021W, strain FUR4, stronger effect = lower value 1.01 | locus YBR023C, strain chs3, stronger effect = lower value 0.98 | locus YBR171W, strain sec66, stronger effect = lower value 0.964 | locus YBR229C, strain ROT2, stronger effect = lower value 1.01 | locus YBR231C, strain swc5, stronger effect = lower value 0.991 | locus YBR279W, strain paf1, stronger effect = lower value 0.992 | locus YCL011C, strain gbp2, stronger effect = lower value 0.98 | locus YCL016C, strain dcc1, stronger effect = lower value 0.985 | locus YCL029C, strain bik1, stronger effect = lower value 1.01 | locus YCL061C, strain MRC1 (second series), stronger effect = lower value 1 | locus YCL061C, strain MRC1, stronger effect = lower value 0.982 | locus YCL069W, strain vba3, stronger effect = lower value 0.99 | locus YCR088W, strain abp1, stronger effect = lower value 0.986 | locus YDL005C, strain med2, stronger effect = lower value 0.974 | locus YDL035C, strain GPR1, stronger effect = lower value 1.03 | locus YDL040C, strain nat1, stronger effect = lower value 0.988 | locus YDL074C, strain BRE1, stronger effect = lower value 1.02 | locus YDL101C, strain DUN1, stronger effect = lower value 1.01 | locus YDL134C, strain PPH21, stronger effect = lower value 1.01 | locus YDL185W, strain tfp1, stronger effect = lower value 1.05 | locus YDL192W, strain arf1, stronger effect = lower value 1.01 | locus YDR001C, strain nth1, stronger effect = lower value 0.982 | locus YDR069C, strain doa4, stronger effect = lower value 1.01 | locus YDR101C, strain arx1, stronger effect = lower value 1 | locus YDR137W, strain rgp1, stronger effect = lower value 0.954 | locus YDR159W, strain sac3, stronger effect = lower value 1.01 | locus YDR162C, strain NBP2, stronger effect = lower value 1.01 | locus YDR195W, strain ref2 0.996 | locus YDR297W, strain sur2, stronger effect = lower value 0.985 | locus YDR318W, strain mcm21, stronger effect = lower value 1.01 | locus YDR334W, strain swr1, stronger effect = lower value 0.975 | locus YDR335W, strain msn5, stronger effect = lower value 0.997 | locus YDR363W, strain ESC2, stronger effect = lower value 1.01 | locus YDR388W, stronger effect = lower value 1.01 | locus YDR392W, strain spt3, stronger effect = lower value 0.903 | locus YDR502C, strain sam2, stronger effect = lower value 1.01 | locus YEL003W, strain gim4, stronger effect = lower value 1 | locus YEL037C, strain rad23, stronger effect = lower value 0.979 | locus YEL061C, strain CIN8 (second series), stronger effect = lower value 0.985 | locus YEL061C, strain CIN8, stronger effect = lower value 1.01 | locus YER002W, strain NOP16, stronger effect = lower value 0.981 | locus YER015W, strain faa2, stronger effect = lower value 0.99 | locus YER016W, strain bim1, stronger effect = lower value 1.01 | locus YER110C, stronger effect = lower value 1.02 | locus YER111C, strain swi4, stronger effect = lower value 0.983 | locus YER155C, strain BEM2 (second series), stronger effect = lower value 0.978 | locus YER155C, strain BEM2, stronger effect = lower value 1.01 | locus YER167W, strain BCK2, stronger effect = lower value 1.01 | locus YFR010W, strain ubp6, stronger effect = lower value 0.978 | locus YGL078C, strain dbp3, stronger effect = lower value 1.01 | locus YGL086W, strain mad1, stronger effect = lower value 1 | locus YGL167C, strain pmr1, stronger effect = lower value 0.985 | locus YGL173C, strain kem1, stronger effect = lower value 0.975 | locus YGL227W, strain vid30, stronger effect = lower value 0.991 | locus YGL240W, strain doc1, stronger effect = lower value 0.996 | locus YGL248W, strain PDE1, stronger effect = lower value 1 | locus YGL253W, strain hxk2, stronger effect = lower value 0.995 | locus YGR135W, strain pre9, stronger effect = lower value 1.01 | locus YGR229C, strain SMI1, stronger effect = lower value 1.03 | locus YGR252W, strain gcn5, stronger effect = lower value 1.01 | locus YHR013C, strain ard1, stronger effect = lower value 0.961 | locus YHR027C, strain rpn1, stronger effect = lower value 0.986 | locus YHR030C, strain SLT2, stronger effect = lower value 1.01 and 0.988 | locus YHR079C, strain IRE1 (second series), stronger effect = lower value 1.01 | locus YHR079C, strain IRE1, stronger effect = lower value 0.988 | locus YHR094C, strain hxt1, stronger effect = lower value 1.02 | locus YHR129C, strain ARP1, stronger effect = lower value 1 | locus YHR142W, strain chs7, stronger effect = lower value 0.956 | locus YHR200W, strain rpn10, stronger effect = lower value 1.01 | locus YIL066C, strain RNR3, stronger effect = lower value 1.01 | locus YIL073C, strain SPO22, stronger effect = lower value 1.1 | locus YIL125W, strain kgd1, stronger effect = lower value 1.01 | locus YIR030C, strain dcg1, stronger effect = lower value 1.01 | locus YJL092W, strain hpr5, stronger effect = lower value 0.983 | locus YJL095W, strain BCK1 (second series), stronger effect = lower value 0.993 | locus YJL095W, strain BCK1, stronger effect = lower value 1 and 0.976 | locus YJL115W, strain asf1, stronger effect = lower value 0.971 | locus YJL129C, strain trk1, stronger effect = lower value 0.987 | locus YJL134W, strain LCB3, stronger effect = lower value 1.01 | locus YJL154C, strain vps35, stronger effect = lower value 0.982 | locus YJL164C, strain tpk1, stronger effect = lower value 0.987 | locus YJL166W, strain qcr8, stronger effect = lower value 0.969 | locus YJL168C, strain set2, stronger effect = lower value 1.01 | locus YJL187C, strain SWE1 (second series), stronger effect = lower value 1 | locus YJL187C, strain SWE1, stronger effect = lower value 0.987 | locus YJR043C, strain POL32, stronger effect = lower value 1.02
